What follows are compounds tested on MAP4K2. Settings: concentration: 1 μM, replicates: in singlicate; n = 1.
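Note: KINOMEscan kinase panel screen.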

Compound	%Inh [%]
COc1ccc(Nc2nccc(NCCNC(=O)c3cc4ccccc4s3)n2)cc1 [GSK1379896]	0
Clc1ccc(-c2nn3ncccc3c2-c2ccnc(Nc3ccc4c(c3)OCCO4)n2)cc1 [GW829116]	0
O=C(Nc1cccc(-c2nn3ncccc3c2-c2ccnc(Nc3ccccc3)n2)c1)c1c(F)cccc1F [GSK198271]	0
Nc1ncc(-c2ccc3nccc(-c4ccncc4)c3c2)cc1S(=O)(=O)N1CCOCC1 [GSK1627798]	0
Cl.c1ccc(-c2ccc3c(Nc4ccc5[nH]ccc5c4)ccnc3c2)nc1 [GW440138]	46
COc1cccc(C2=C(Nc3ccc(Cl)c(C(=O)O)c3)C(=O)NC2=O)c1 [SB-390769]	100
O=C(Nc1n[nH]c2cc(-c3ccoc3)ccc12)C1CC1 [SB-738481]	2
CCS(=O)(=O)c1ccc(OC)c(Nc2nccc(-c3c(-c4cccc(NC(=O)c5c(F)cccc5F)c4)nn4ncccc34)n2)c1 [GSK326180]	0
CN(c1ccc(NC(=O)Nc2cc(C(F)(F)F)ccc2F)cc1)c1ccnc(Nc2ccc(S(N)(=O)=O)cc2)n1 [GW809893]	26
Oc1cc(Nc2ccnc3cc(I)ccc23)ccc1F [GW552771]	0
CC(=O)N1CCN(c2ccc(Nc3nccc(-c4sc(C(C)C)nc4-c4cccc(NS(=O)(=O)c5cccc(Cl)c5)c4)n3)cn2)CC1 [GSK1660437]	8
Cn1cc(-c2ccc3c(c2)CCN3C(=O)Cc2cccc(Cl)c2)c2c(N)ncnc21 [GSK2606590]	8
